This is part of a sample that, as a whole, favours compounds with a hit. Of some 83,000 tested, about 20% had one in any assay.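 Compound tested at a single concentration for 48 hours in 96-well plates; a percent growth value below 10 was scored as active.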 Values without a mark were called inactive. Active and inactive are the calls of the source.
What follows are molecules tested on MDA-MB-468 breast (assay: NCI-60 one-dose screen, 48 h (100 = growth as untreated, 0 = no growth, -100 = all killed)). Conditions: 10 µM unless noted.

For `CNc1nc2c(s1)C(c1cccc(F)c1)CC(=O)N2` (stereo not given), which growth is on record?
Its growth is 98%.

With `O=C(Nc1ccc2cc3ccc(NC(=O)N4CCCCCC4)cc3nc2c1)N1CCCCCC1` as the molecule, how does the growth read?
Its growth is -48.5% (active).

For `Cc1cc(N/N=C/c2nc(-c3ccc(Br)cc3)oc2C)c2cc(Cl)ccc2n1`, which growth is on record?
The growth was 25.8%.

For `O=S(c1ccccc1)c1ccc2nnnn2n1` (stereo not given), which growth is on record?
The growth was 112%.

For `COc1ccc(-c2cc(C(=O)N3N=C(c4ccc(N)cc4)CC3c3ccc(Cl)cc3)c3cc(OC)ccc3n2)cc1` (stereo not given), which growth is on record?
Its growth is 95.8%.

`CCCNC(=O)c1cn2ncnc(Nc3cc(C(=O)NC4CC4)ccc3C)c2c1C` was tested. Which growth did it give?
The growth was 73%.

`COc1cc2c(cc1OC)C(=O)/C(=C/c1cc(-c3ccc4c(c3)OCO4)n[nH]1)C2` was tested. Which growth did it give?
The growth was -26.4% (active).

How did the growth turn out when `OC1OC(COC(c2ccccc2)(c2ccccc2)c2ccccc2)C(O)C(O)C1O` (stereo not given) was run?
Its growth is 89.7%.

Which growth does the source give for `COc1cc(-c2nc(C(=O)NCC(=O)O)nn2-c2ccc(Cl)cc2)cc(OC)c1OC` here?
The growth was 113%.

For `COc1ccccc1/C=C1\Oc2cc(OCCN3CCCC3)ccc2C1=O`, which growth is on record?
The growth was 56.3%.

How did the growth turn out when `O=C(c1ccccc1)[C@@H](c1ccccc1)[C@]1(O)C(=O)Nc2ccccc21` was run?
Its growth is 102%.

How did the growth turn out when `C=C(C)[C@@H]1CC[C@]2(C(=O)NC3CCCCC3)CC[C@]3(C)[C@H](CC[C@@H]4[C@@]5(C)CCCNC(C)(C)[C@@H]5CC[C@]43C)[C@@H]12` was run?
Its growth is -85.4% (active).

Which growth does the source give for `C/C(=C(/c1ccccc1)c1ccc(N2C(=O)c3cccc4c(N5CCN(C)CC5)ccc(c34)C2=O)cc1)c1ccccc1` here?
Its growth is 42.5%.

`OB1OCc2cc(/C=C/c3cccc(C(F)(F)F)c3)ccc21` was tested. Which growth did it give?
The growth was 5.08% (active).

With `O=C1C=C(OCC=C(Cl)Cl)C(=O)c2ccccc21` as the molecule, how does the growth read?
The growth was 41.5%.

How did the growth turn out when `COc1ccc2nc3c(cc2c1)C(=O)CC(c1ccccc1)C3` (stereo not given) was run?
The growth was 68.3%.

With `COC(=O)c1ccc(NC(N)=NCC(C)(C)COc2ccc(C(F)(F)F)cc2)nc1` as the molecule, how does the growth read?
Its growth is 17.1%.

For `NS(=O)(=O)c1ccc(CCN2C(=O)/C(=C\c3ccc(Cl)cc3)C=C2c2ccc3ccccc3c2)cc1`, which growth is on record?
The growth was 91%.

Which growth does the source give for `Cn1c(N)c(N=Cc2ccccc2)c(=O)n(C)c1=O` here?
Its growth is 117%.

Which growth does the source give for `COc1cc(/C=C2\C=C(c3ccccc3)N(CCc3ccccc3)C2=O)cc(OC)c1OC` here?
The growth was 89.2%.

Which growth does the source give for `O=C(COc1ccc(Cl)cc1)N1CCN(Cc2ccc3c(c2)OCO3)CC1` here?
The growth was 98.5%.

How did the growth turn out when `O=C1/C=C/[C@@H](O)[C@@H]2C[C@@H](O)C[C@H]2/C=C/CCC[C@H](CCc2ccccc2)O1` was run?
The growth was -43.7% (active).

For `O=S(=O)(Nc1cc(Cl)c(F)c(Cl)c1)c1ccc(-c2cnc(C3CC3)o2)cc1`, which growth is on record?
Its growth is 13.5%.

With `O=c1cc(-c2ccccc2)oc2c1ccc1ccccc12` as the molecule, how does the growth read?
Its growth is 80.1%.

How did the growth turn out when `CC(=O)O.[In]` was run?
Its growth is 101%.

Which growth does the source give for `O=S(=O)(NCCNc1cc(-c2cn(-c3ccccc3)nc2-c2cccc(O)c2)ccn1)c1ccc(C(F)(F)F)cc1` here?
Its growth is 21.6%.

`O=C(OCc1ccc2c(Br)cc(Br)c(O)c2n1)N1CCN(C(=O)c2cc3ccccc3[nH]2)CC1` was tested. Which growth did it give?
The growth was 21.9%.

With `Cc1ccnc(Nc2nc3ccccc3[nH]2)n1` as the molecule, how does the growth read?
Its growth is 119%.

`Oc1ccc(CSc2nnc(-c3cnccn3)o2)c2cccnc12` was tested. Which growth did it give?
The growth was 7.59% (active).

With `CN1CCN(CCOc2ccc(-c3cnc4c(-c5cccc(F)c5)cnn4c3)cc2)CC1` as the molecule, how does the growth read?
Its growth is 65.4%.

Which growth does the source give for `Nc1cc(Cl)c(S(N)(=O)=O)cc1S(N)(=O)=O` here?
Its growth is 99.3%.

`O=[N+]([O-])c1ccc(N/N=C\c2ccccc2[N+](=O)[O-])nc1` was tested. Which growth did it give?
Its growth is 114%.

Which growth does the source give for `CNC(=O)c1cc(Oc2ccc3nc(NC(=O)c4cc(C(F)(F)F)cc(C(F)(F)F)c4)sc3c2)ccn1` here?
The growth was 23%.

Which growth does the source give for `Cc1ccc(C)c(/C=C2\CN(C(=O)OC(C)(C)C)C/C(=C\c3cc(C)ccc3C)C2=O)c1` here?
Its growth is 57.3%.

`Cc1cc(N(CCCNc2ccnc3cc(Cl)ccc23)Cc2cccs2)nc(Cl)n1` was tested. Which growth did it give?
Its growth is 1.63% (active).

`C=C1C(=O)O[C@H]2[C@H]1CC/C(COC(=O)NCc1ccc(Cn3c(=O)sn(CCCI)c3=O)cc1)=C\CC[C@@]1(C)O[C@@H]21` was tested. Which growth did it give?
Its growth is -28.8% (active).

`Cc1nc(-c2ccc(Cl)cc2)ccc1NC(=O)Nc1cccc(C(F)(F)F)c1` was tested. Which growth did it give?
Its growth is 98.5%.

With `Cc1ccc(-c2c3c(N)c4c(nc3nc3c2c(C)nn3-c2ccccc2)CCCC4)cc1` as the molecule, how does the growth read?
Its growth is 107%.

How did the growth turn out when `CCOc1c(OC)cc2c(c1O)C(=O)N[C@@H]1[C@@H](O)[C@@H](O)[C@H](O)C[C@@H]21` was run?
The growth was 94.9%.

`Nc1cc(N)nc(SCC(=O)O)n1` was tested. Which growth did it give?
The growth was 108%.

From PubChem BioAssay (NCI)
